A short description of assay [1]: qHTS assay to identify small molecule antagonists of the androgen receptor (AR) signaling pathway using the MDA cell line in the presence of 0.5 nM R1881 - cell viability counter screen (AID 1259242). Also: nearly all actives have a fitted effect of over 45% in size. In a few lines:
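Live-cell protease fluorescence, CellTiter-Fluor, 30 min at 37C. Cells: MDA-kb2, 3,000/well, preincubated 5 hr. Compounds plus 0.5 nM R1881 final, 16 hr, 37C, 0% CO2.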

In assay [2] the target is Estrogen receptor (Homo sapiens) (UniProt P03372). In words: qHTS assay to identify small molecule antagonists of the estrogen receptor alpha (ER-alpha) signaling pathway using the BG1 cell line in the presence of 0.1 nM 17-beta-estradiol (AID 1259244). Also: nearly all actives have a fitted effect of over 50% in size. In a few lines:
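Luminescence after ONE-Glo (30 min, room temperature) measured ERE-luciferase activity in VM7Luc4E2 cells treated 22 h with compound and 0.1 nM final 17beta-estradiol as stimulator.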
A general note: qHTS replaces the single test concentration by a dilution series.

Assay [3] can be described thus: qHTS assay to identify small molecule HDAC inhibitors - cell viability counter screen (AID 1259365). Also: series mostly up to about 92 µM; nearly all actives have a fitted effect of over 50% in size. In a few lines: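 Cytotoxicity was gauged in wild-type HCT-116 cells after a brief 2hr treatment with DMSO-dissolved compounds at 37C and 5% CO2, using CellTiter-Glo luminescence developed for 30min at room temperature.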
Assay [4] in a line: qHTS assay to identify small molecule agonists of the sonic hedgehog signaling (Shh) pathway - cell viability counter screen (AID 1259366). Also: nearly all actives have a fitted effect of over 50% in size. Also: potency is read from the fitted curve at half-maximal effect. The procedure, abridged: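 Stable Gli1-Luc NIH/3T3 clone, 2,000 cells/well. Compound exposure 24hr at 37C. Read-out: CellTiter-Fluor fluorescence.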
Assay [5] in a line: qHTS assay to identify small molecule antagonists of the sonic hedgehog signaling (Shh) pathway - cell viability counter screen (AID 1259367). Also: nearly all actives have a fitted effect of over 55% in size. Also: potency is read from the fitted curve at half-maximal effect. The procedure, abridged: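 Tox21 library chemicals were tested on a Gli1-Luc NIH/3T3 clone (2,000 cells/well) stimulated by conditioned medium; viability was quantified as fluorescence from CellTiter-Fluor reagent added at 23 hr.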
The nature of assay [6]: qHTS assay to identify small molecule agonists of the sonic hedgehog signaling (Shh) pathway (AID 1259368; calls by dose curve;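 also: NIH/3T3-derived 3T3Gli1-Luc cells carrying a stable Gli1-driven firefly luciferase reporter; series mostly up to about 92 µM; nearly all actives have a fitted effect of over 15% in size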). In a few lines: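 Read-out: firefly luciferase luminescence from a Gli1 response element reporter stably integrated in NIH/3T3-derived 3T3Gli1-Luc cells, measured 30 min at room temperature after reagent addition. Compound exposure lasted 24 hr at 37 C, 5% CO2.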
Assay [7] addresses Estrogen receptor beta (Homo sapiens) (UniProt Q92731). Description: qHTS assay to identify small molecule agonists of the estrogen receptor beta (ER-beta) signaling pathway (AID 1259377; active = well fitted activation curve with a large enough effect in the signal ratio in the repeat runs, not every such curve was filed as active; the % refers to the signal ratio). The procedure, abridged:
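Measured by fluorescence intensity from a B/G FRET beta-lactamase substrate (2 h, room temperature) in ER-beta-UAS-bla HEK293T cells treated with DMSO-dissolved compounds for 16 hr at 37C and 5% CO2.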

Assay [8] has the same target. Description: qHTS assay to identify small molecule antagonists of the estrogen receptor beta (ER-beta) signaling pathway (AID 1259378; active = well fitted inhibition curve with a large enough effect in the signal ratio in the repeat runs, not every such curve was filed as active; the % refers to the signal ratio). In a few lines: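 ER-beta-UAS-bla HEK293T cells in 2% charcoal-stripped FBS medium treated with compound plus 1nM final 17-beta-estradiol for 16 hr at 37C. Beta-lactamase reporter read by FRET substrate fluorescence after 2 hours at room temperature.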

Assay [9] in a line: qHTS assay to identify small molecule agonists of the androgen receptor (AR) signaling pathway in the presence of an antagonist - cell viability counter screen (AID 1259379). Also: nearly all actives have a fitted effect of over 25% in size. Also: potency is read from the fitted curve at half-maximal effect. The procedure, abridged:
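Viability counter screen: CellTiter-Fluor fluorescence, measured in the same wells as the luciferase read-out. MDA-kb2 cells, 3,000/well, with nilutamide at 3.0uM final and compounds at 15 concentrations, 16 hr at 37C, 0% CO2.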

Assay [10] in a line: qHTS assay to identify small molecule agonists of the estrogen receptor beta (ER-beta) signaling pathway - cell viability counter screen (AID 1259380). Also: nearly all actives have a fitted effect of over 30% in size. Also: potency is read from the fitted curve at half-maximal effect. In a few lines: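 Luminescence read-out (CellTiter-Glo, 30 min, room temp) taken in the same wells as the beta-lactamase reporter assay; ER-beta-UAS-bla HEK293T cells exposed to DMSO-dissolved compounds for 16 hr at 37C in 2% charcoal-stripped FBS medium.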

Assay [11] in a line: qHTS assay to identify small molecule antagonists of the estrogen receptor beta (ER-beta) signaling pathway - cell viability counter screen (AID 1259382). Also: nearly all actives have a fitted effect of over 55% in size. Also: potency is read from the fitted curve at half-maximal effect. In a few lines: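 Luminescent ATP read-out (CellTiter-Glo, 30 min, RT) taken in the same wells as the bla reporter assay. HEK293T ER-beta-UAS-bla cells in 2% charcoal-stripped FBS were exposed to compounds with 1nM E2 for 16 hr at 37C.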

Assay [12] concerns the target Estrogen receptor (Homo sapiens) (UniProt P03372). In words: qHTS assay to identify small molecule agonists of the estrogen receptor alpha (ER-alpha) signaling pathway in the presence of an antagonist (AID 1259383; calls by dose curve; also: top concentration of the series differs between compounds; nearly all actives have a fitted effect of over 15% in size). In a few lines: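 Luciferase luminescence (ONE-Glo, 30min at room temperature) measured in VM7Luc4E2 cells after 22hr compound exposure at 15 concentrations, with 10.0nM ICI-182,780 final present; cells express endogenous ER-alpha and carry four EREs upstream of luciferase.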

Assay [13] concerns the target Thyrotropin receptor (Homo sapiens) (UniProt P16473). Description: qHTS assay to identify small molecule antagonists of the thyroid stimulating hormone receptor (TSHR) signaling pathway (AID 1259385; calls by dose curve; also: nearly all actives have a fitted effect of over 20% in size). In a few lines:
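TSHR-HEK293 cells (800/well) plated 18 h, then compounds with Ro20-1724 and TSH at 1.5 ng/mL final, 30 min at room temperature. cAMP quantified by HTRF (cAMP-d2/anti-cAMP-cryptate, 1 h); 15 concentrations in triplicate.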

A short description of assay [14]: qHTS assay to identify small molecule agonists of the estrogen receptor alpha (ER-alpha) signaling pathway in the presence of an antagonist - cell viability counter screen (AID 1259386). Also: series mostly up to about 92 µM; nearly all actives have a fitted effect of over 30% in size. The procedure, abridged: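 Read-out: CellTiter-Fluor fluorescence after 1hr reagent incubation, measured in the same wells as the luciferase readout. VM7Luc4E2 cells were exposed to 15 compound concentrations with 10.0nM ICI-182,780 for 22hr at 37C.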

A short description of assay [15]: qHTS assay to identify small molecule phospholipidosis (PLD) inducers (AID 1259344; active = well fitted curve in the direction sought with a large enough effect; an effect the other way counts as inactive or inconclusive). The procedure, abridged: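 Image-based: LipidTOX Red pit count/intensity per well and per cell; HepG2, 24 h compound at 37 C, PFA fixation, Hoechst counterstain.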
The nature of assay [16]: qHTS assay to identify small molecule agonists or antagonists of the thyroid stimulating hormone receptor (TSHR) signaling pathway - wild type cell line counter screen (AID 1259384; calls by dose curve). The procedure, abridged:
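Wild-type Hek293 cells, 800/well, 18 h at 37C, then compound with Ro20-1724 for 30 min RT. cAMP by HTRF (cAMP-d2/anti-cAMP cryptate), 1 h RT, fluorescence read. 15 concentrations, triplicates.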

A short description of assay [17]: qHTS assay to identify small molecule HDAC inhibitors (AID 1259364).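 Also: wild-type HCT-116 cells with endogenous class I/II HDAC activity; top concentration of the series differs between compounds; nearly all actives have a fitted effect of over 45% in size.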 The procedure, abridged: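 HCT-116 (wild type), 1,500 cells/well, overnight; compound 2 hr 37C 5% CO2; HDAC-Glo I/II reagent 30 min RT; luminescence readout.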
The nature of assay [18]: qHTS assay to identify small molecule antagonists of the sonic hedgehog signaling (Shh) pathway (AID 1259369; calls by dose curve; also: nearly all actives have a fitted effect of over 45% in size; also: potency is read from the fitted curve at half-maximal effect). The procedure, abridged:
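Luminescence readout: firefly Luc under Gli1 response element in 3T3Gli1-Luc cells (NIH/3T3 clone). Antagonist mode, stimulation by conditioned medium; compound exposure 24hr at 37 C, 5% CO2.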

Values joined by “and” are separate entries in the source; they are usually repeats but may differ in a detail not shown here. Identical values can stand only once. Inconclusive results are not listed. A structure can be active in one record and inactive in another. Active and inactive are the calls of the source. Unless noted, calls follow the shape of the dose curve; as a rule, active = well fitted curve in the direction sought with a large enough effect in the repeat runs; inconclusive = weak or mixed curves; inactive = no such curve, though single readings can be large; an effect the other way counts as inactive or inconclusive.

Consider nine compounds from PubChem BioAssay (Tox21).

Estrogen receptor beta (Homo sapiens), sequence (Q92731 whole entry, looked up): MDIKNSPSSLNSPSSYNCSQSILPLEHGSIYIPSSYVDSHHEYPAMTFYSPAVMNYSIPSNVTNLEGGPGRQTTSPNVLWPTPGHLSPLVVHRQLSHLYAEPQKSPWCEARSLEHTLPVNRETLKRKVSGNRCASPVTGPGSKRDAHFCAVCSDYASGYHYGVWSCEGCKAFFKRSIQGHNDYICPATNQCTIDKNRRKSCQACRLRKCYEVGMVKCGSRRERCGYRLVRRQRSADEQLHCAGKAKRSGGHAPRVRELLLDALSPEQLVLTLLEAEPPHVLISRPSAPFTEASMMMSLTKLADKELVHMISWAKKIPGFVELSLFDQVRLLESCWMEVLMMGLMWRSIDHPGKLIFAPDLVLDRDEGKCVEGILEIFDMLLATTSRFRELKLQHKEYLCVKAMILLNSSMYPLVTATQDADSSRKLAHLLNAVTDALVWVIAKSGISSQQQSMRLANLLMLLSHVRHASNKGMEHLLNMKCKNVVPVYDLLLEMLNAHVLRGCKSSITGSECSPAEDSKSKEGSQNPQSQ
Estrogen receptor (Homo sapiens), sequence (P03372 whole entry, looked up): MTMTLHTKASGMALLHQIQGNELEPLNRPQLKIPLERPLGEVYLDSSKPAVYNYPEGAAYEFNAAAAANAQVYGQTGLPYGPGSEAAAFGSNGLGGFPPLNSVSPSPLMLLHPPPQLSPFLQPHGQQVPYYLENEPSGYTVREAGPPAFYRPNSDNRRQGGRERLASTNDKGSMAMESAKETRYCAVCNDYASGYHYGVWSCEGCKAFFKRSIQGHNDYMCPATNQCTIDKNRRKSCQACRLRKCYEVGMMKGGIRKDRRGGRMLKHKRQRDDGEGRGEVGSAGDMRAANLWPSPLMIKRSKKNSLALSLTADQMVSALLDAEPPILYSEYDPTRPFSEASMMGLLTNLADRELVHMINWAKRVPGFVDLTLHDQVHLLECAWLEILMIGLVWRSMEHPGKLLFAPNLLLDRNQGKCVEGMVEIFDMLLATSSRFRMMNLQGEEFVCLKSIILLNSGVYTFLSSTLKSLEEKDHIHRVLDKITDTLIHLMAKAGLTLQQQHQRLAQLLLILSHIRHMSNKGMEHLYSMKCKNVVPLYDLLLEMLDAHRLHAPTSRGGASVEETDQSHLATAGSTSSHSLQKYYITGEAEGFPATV
Thyrotropin receptor (Homo sapiens), sequence (P16473 whole entry, looked up): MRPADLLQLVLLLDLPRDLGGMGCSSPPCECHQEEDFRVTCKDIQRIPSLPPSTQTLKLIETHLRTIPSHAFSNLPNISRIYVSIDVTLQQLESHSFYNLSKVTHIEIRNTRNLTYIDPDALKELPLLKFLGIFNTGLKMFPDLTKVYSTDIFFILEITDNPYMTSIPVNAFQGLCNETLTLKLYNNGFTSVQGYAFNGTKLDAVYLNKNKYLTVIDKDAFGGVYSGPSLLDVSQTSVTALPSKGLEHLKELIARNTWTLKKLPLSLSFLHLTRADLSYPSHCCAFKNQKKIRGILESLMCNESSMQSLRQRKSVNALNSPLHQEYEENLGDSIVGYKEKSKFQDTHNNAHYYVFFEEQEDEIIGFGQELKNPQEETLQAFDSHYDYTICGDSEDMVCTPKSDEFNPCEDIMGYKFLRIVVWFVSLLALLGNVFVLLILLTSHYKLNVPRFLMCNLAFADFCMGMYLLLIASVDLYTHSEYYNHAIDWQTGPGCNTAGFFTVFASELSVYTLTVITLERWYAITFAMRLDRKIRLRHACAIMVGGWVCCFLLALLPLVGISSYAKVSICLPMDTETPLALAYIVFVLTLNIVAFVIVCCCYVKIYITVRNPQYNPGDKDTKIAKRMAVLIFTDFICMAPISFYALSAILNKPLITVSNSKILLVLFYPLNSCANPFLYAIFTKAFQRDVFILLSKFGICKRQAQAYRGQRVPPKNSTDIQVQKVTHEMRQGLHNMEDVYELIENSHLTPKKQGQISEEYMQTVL

With `[O-]/[N+](=N\O)c1ccccc1`, the Potency result in assay [1], in assay [2], in assay [4], in assay [5], in assay [6] and in assay [7] was “inactive” in each case. The Potency entry in assay [8], in assay [9], in [10], in assay [11], in assay [12] and in assay [13] was “inactive” throughout. In addition, the Potency entry in [14] was “inactive”. Further, the outcome in assay [3] was inactive.

With `CC/C(=C(/CC)c1ccc(O)cc1)c1ccc(O)cc1`, the Potency entry in [1], in [15], in [4], in assay [5], in [16] and in [13] was “inactive” in each case. Moreover, in assay [14], the Potency entry was “inactive”. In addition, the compound was called inactive in assay [3]. Moreover, the Potency in assay [9] is 60.6 µM (active) and inactive; in [10] it was 60.6 µM (active) and 61.1 µM (active); in assay [11], 60.6 µM (active) and inactive.

Turning to `CCC(=O)O[C@H]1[C@H](O[C@@H]2[C@@H](C)[C@H](O[C@H]3C[C@@](C)(OC)[C@@H](O)[C@H](C)O3)[C@@H](C)C(=O)O[C@H](CC)[C@@](C)(O)[C@H](O)[C@@H](C)C(=O)[C@H](C)C[C@@]2(C)O)O[C@H](C)C[C@@H]1N(C)C`, the Potency entry in [1], in [17], in assay [6], in assay [7], in assay [8] and in [9] was “inactive” throughout. Besides, in assay [3], the compound was classed as inactive. In addition, the Potency in assay [4] is 16.1 µM (active) and inactive; in [5] it was 14.4 µM (active); in assay [10], 36.1 µM (active) and inactive; in assay [11], 32.2 µM (active) and inactive.

As for `COC(=O)CC(=O)OC`, the Potency result in [1], in [2], in assay [4], in assay [5], in assay [6] and in [7] was “inactive” throughout. For the same compound, the Potency result in [8], in assay [9], in assay [10], in assay [11], in [12] and in assay [13] was “inactive” each time. The Potency result in assay [14] was “inactive”. Besides, the compound was classed as inactive in assay [3].

Consider `c1ccc2c(c1)ccc1cc3c(ccc4ccccc43)cc12`, for which the Potency result in assay [1], in assay [2], in assay [4], in assay [5], in assay [6] and in assay [9] was “inactive” each time. Also, the Potency entry in [10], in assay [11], in assay [12], in [16] and in assay [14] was “inactive” in each case. The compound was classed as inactive in [3].

Consider `Cc1ccc(C)c(O)c1`, for which the Potency result in [1], in assay [17], in assay [4], in assay [5], in assay [6] and in [9] was “inactive” each time. The Potency entry in assay [10], in assay [11], in [16] and in [13] was “inactive” in each case. Moreover, the outcome in assay [3] was inactive.

On to `CC1(C)NC(=O)N(c2ccc([N+](=O)[O-])c(C(F)(F)F)c2)C1=O`, for which the Potency entry in assay [1], in assay [15], in [4], in assay [5], in assay [6] and in assay [7] was “inactive” throughout. Moreover, the Potency result in [8], in [9], in [10], in [11] and in [13] was “inactive” in each case. In assay [3], the compound was called inactive. Further, in assay [18], the Potency was 15.4 µM (active).

In the case of `CC1(C)OC(=O)NC1=O`, the Potency entry in assay [1], in assay [15], in assay [4], in assay [5], in assay [6] and in assay [18] was “inactive” in each case. The Potency entry in assay [9], in [10], in assay [11], in [16], in assay [13] and in assay [14] was “inactive” in each case. In addition, the call in [3] was inactive.

`CC(C)(Oc1ccc(Cl)cc1)C(=O)O`: the Potency entry in assay [1], in [15], in [17], in assay [4], in assay [5] and in assay [6] was “inactive” each time. In addition, the Potency result in assay [18], in [9], in [10], in assay [11], in [13] and in [14] was “inactive” throughout. In addition, the compound was called inactive in assay [3].
